Reference: PubChem BioAssay (NCI)
Compounds without any hit were thinned out: in the full panel of roughly 83,000, 20% have a hit.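 Single-dose data. Exposure time 48 hours. Values below 10 considered active.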 Activity calls are given as the source filed them.

The compounds below were run on SW-620 colon (assay: NCI-60 one-dose screen, 48 h (100 = growth as untreated, 0 = no growth, -100 = all killed)). Settings: 10 µM.
Protocol: Growth inhibition of the SW-620 human tumor cell line is measured as a screen for anti-cancer activity. Cells are grown in 96 well plates and exposed to the test compound for 48 hours. Compounds are tested at a single concentration, which is 10^-5 M for most compounds. The reported endpoint is percent growth (GI% or GIPRCNT), where numbers from 0 - 100% represent growth inhibition, and numbers from -100% - 0 represent cell death. For example, a value of 40 represents 60% growth inhibition. A value of 0 means no net growth occurred over the course of the experiment. A value of -40 indicates 40% of cells at the beginning of the experiment died by the end of the experiment. A value of -100 means all cells are dead at the end of the experiment.
NCI-60 Human Tumor Cell Lines Screen was performed using the standard one-dose NCI protocol, which is described in more detail at https://dtp.cancer.gov/discovery_development/nci-60/default.htm.
Compounds with GIPRCNT values below 10 were considered active. Activity score was based on GIPRCNT using the following formula: […]
Score is 0 for GIPRCNT values of 100 or above, 50 for GIPRCNT values of 0, and 100 for GIPRCNT values of -100.
For `CC12CC3CC1C(C(=O)O2)C3C(=O)O` (stereo not given), the growth was 102% (inactive).
With `O=C1C=CC2=C3c4cc(O)c(O)cc4CC3(O)COC2=C1O` (stereo not given) the growth was 101% (inactive).
With `COc1ccc(C2OC(N)=C(O)C2=O)cc1OC` (stereo not given) the growth was 103% (inactive).
For `Cc1ccc(C(=O)c2ccccc2)c(C)c1`, the growth was 98.7% (inactive).
With `CCNCCCCNCCCCNCCCCNCCCCNCC` the growth was 68.3% (inactive).
With `CC1C(=O)c2ccccc2CC1C(=O)O` (stereo not given) the growth was 115% (inactive).
For `COS(=O)(=O)c1ccc(Br)cc1`, the growth was 97.5% (inactive).
For `CSc1[nH]c(=O)ncc1F`, the growth was 102% (inactive).
In the case of `CC(C(=O)O)(C1CCCCC1)C1(O)CCCCC1` (stereo not given), the growth is reported as 105% (inactive).
With `O=C(O)CCCc1ccccc1` the growth was 111% (inactive).
With `C=CC[N+](C)(C)C` the growth was 107% (inactive).
For `CC(C)=NNC(N)=S`, the growth was 68.7% (inactive).
In the case of `O=C(Nc1cc(-c2ccccc2)[nH]n1)c1ccc(Cl)cc1`, the growth is reported as 86.1% (inactive).
In the case of `Cc1ccc(N)cc1[N+](=O)[O-]`, the growth is reported as 100% (inactive).
With `CC(C)=C(NC(=O)c1ccccc1)C(=O)O` the growth was 102% (inactive).
For `OC(c1ccccn1)C(O)c1ccccn1` (stereo not given), the growth was 109% (inactive).
For `CCC(=O)Oc1ccc(OC)cc1`, the growth was 102% (inactive).
With `C/C(=N\O)C1(O)CCCCC1` the growth was 101% (inactive).
For `COc1cc2c(cc1OC)[C@H](C(=O)O)[C@@H](c1ccc(OC(C)C)c(OC)c1)N(C)C2=O`, the growth was 109% (inactive).
In the case of `CC1(C(=O)O)NC(C(=O)O)Cc2c1[nH]c1ccccc21` (stereo not given), the growth is reported as 97.8% (inactive).
With `CC(=O)OC(C(=O)O)c1ccccc1` (stereo not given) the growth was 101% (inactive).
With `C=C[Si](OC(C)=O)(OC(C)=O)OC(C)=O` the growth was 101% (inactive).
With `CSC[C@H](NC(=O)COc1cccc2cnccc12)C(=O)NC(Cc1ccccc1)C(O)C(=O)N1CSC[C@H]1C(=O)NC(C)(C)C` (stereo not given in full) the growth was 105% (inactive).
For `O=C1OC(c2ccc(F)cc2)CC1CN1CCOCC1` (stereo not given), the growth was 102% (inactive).
`COc1ccc(-c2cc(-c3cc(-c4ccc(OC)cc4)nc(N)n3)nc(N)n2)cc1` was tested, and the growth was 97.5% (inactive).
`CCc1ccc(/C(C#N)=C/C=C/c2ccccc2)cc1` was tested, and the growth was 21% (inactive).
In the case of `CC(C)COC(=O)COC(=O)OCCOCCOC(=O)OCC(=O)OCC(C)C`, the growth is reported as 108% (inactive).
With `Oc1ccc(Cc2ccccc2)c2cccnc12` the growth was 31.4% (inactive).
With `CC1CCCCN1C(=S)Nc1ccc(S(=O)(=O)N2CCCCC2)cc1` (stereo not given) the growth was 93.2% (inactive).
In the case of `O=C(O)C(Cc1ccccc1)C(=O)O`, the growth is reported as 105% (inactive).
`Cn1cnc2nc(Cl)nc(Cl)c21` was tested, and the growth was 22.2% (inactive).
`CC(=O)Oc1ccc(Br)cc1C(=O)O` was tested, and the growth was 107% (inactive).
With `CC(C)CCCC(=O)O` the growth was 100% (inactive).
For `CCCCN(CCCC)CCCO`, the growth was 120% (inactive).
In the case of `Cc1ccccc1C1N=C2Oc3ccccc3C=C2C(=O)N1` (stereo not given), the growth is reported as 40% (inactive).
In the case of `N#CCCN(CCCN1CCOCC1)CN1C(=O)c2ccccc2C1=O`, the growth is reported as 114% (inactive).
For `COc1cc2nc3cc([N+](=O)[O-])ccc3c(Cl)c2cc1OC`, the growth was 104% (inactive).
For `CCC(C)(O)c1ccc(C)cc1` (stereo not given), the growth was 98.2% (inactive).
For `C[C@@H](c1ccccc1)[C@@H](C(=O)O)c1ccccc1`, the growth was 103% (inactive).
For `Cc1ccc(C)n1-c1ccsc1C(=O)NNC(=O)C(Cl)Cl`, the growth was 102% (inactive).
